The results in this text go back to PubChem BioAssay (NCI).

The panel holds about 83,000 compounds, 20% with a hit somewhere; the sample as a whole holds those more often.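 How to read the values: 0–100, growth inhibition (40 = 60% inhibited); 0, no net growth; -100 to 0, cell death (-40 = 40% of starting cells died; -100 = all dead).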 Values without a mark were called inactive. Calls of active or inactive are those of the source. How the source made its calls: active means growth percent below 10; inactive means the rest.

Some test systems named below: NCI-H23 lung; NCI-H226 lung; NCI-H322M lung; HOP-62 NSCLC; NCI-H460 lung; HOP-92 NSCLC; NCI-H522 lung; A549/ATCC NSCLC; 786-0 renal; COLO 205 colon; DU-145 prostate; K-562 leukemia; MALME-3M melanoma; MDA-MB-231 breast; RXF 393 renal; SF-268 CNS; SF-295 CNS; SF-539 CNS; UACC-257 melanoma; M14 melanoma.
Common to all, as to assay: NCI-60 one-dose screen, 48 h (100 = growth as untreated, 0 = no growth, -100 = all killed)
Conditions in all cases: 10 µM unless noted

Take `CC[C@@H](c1ccc2cc(OC)ccc2c1)C(C)(C)C(=O)F`: the growth in the experiment on NCI-H23 lung was 93.4%; in the experiment with NCI-H226 lung, 103%; with NCI-H322M lung, 124%; in the experiment with HOP-62 NSCLC, 90.8%; in the experiment with NCI-H460 lung, 106%; in the experiment on HOP-92 NSCLC, 95.1%. In addition, the growth in the experiment on NCI-H522 lung was 104%; with A549/ATCC NSCLC it was 92.5%; with 786-0 renal, 109%; with COLO 205 colon, 90.2%; in the experiment with DU-145 prostate it was 104%; with K-562 leukemia, 104%. Moreover, the growth in the experiment on MALME-3M melanoma was 97.1%; in the experiment on MDA-MB-231 breast, 106%; with RXF 393 renal, 98.6%; in the experiment on SF-268 CNS, 113%; with SF-295 CNS, 98.7%; with SF-539 CNS, 103%. Further, the growth in the experiment with UACC-257 melanoma was -0.544% (active); in the experiment with M14 melanoma it was 99.2%.
Consider `N=C(N)c1ccc(-c2ccc(-c3ccc(F)cc3)s2)s1`, for which the growth in the experiment on NCI-H23 lung was -62.6% (active); in the experiment with NCI-H226 lung it was 90.4%; with NCI-H322M lung, -29.7% (active); with HOP-62 NSCLC, 57%; in the experiment with NCI-H460 lung it was -64.9% (active); in the experiment with HOP-92 NSCLC it was 28.5%. Further, the growth is -72% (active) in the experiment with NCI-H522 lung; -65.8% (active) with A549/ATCC NSCLC; -57.5% (active) in the experiment on 786-0 renal; -80.6% (active) in the experiment with COLO 205 colon; -86.3% (active) in the experiment on DU-145 prostate; -61.4% (active) in the experiment on K-562 leukemia. Further, the growth in the experiment on MALME-3M melanoma was 76.9%; in the experiment with MDA-MB-231 breast, -54.4% (active); in the experiment on RXF 393 renal, -69.1% (active); in the experiment on SF-268 CNS it was -19.5% (active); in the experiment with SF-295 CNS, -76.4% (active); in the experiment on SF-539 CNS, -29% (active). The growth was -50.2% (active) in the experiment on UACC-257 melanoma and -45.5% (active) in the experiment with M14 melanoma.
In the case of `C=CC(=O)NCCOc1cccc(Nc2cc(NCCCNC(=O)C3CCC3)c(Br)cn2)c1`, the growth is -25.8% (active) in the experiment with NCI-H23 lung; -14.1% (active) in the experiment with NCI-H226 lung; -6.07% (active) with NCI-H322M lung; -22.4% (active) in the experiment with HOP-62 NSCLC; -18% (active) with NCI-H460 lung; -28.5% (active) with HOP-92 NSCLC. The growth with NCI-H522 lung is -19.3% (active); with A549/ATCC NSCLC, -16.7% (active); with 786-0 renal, -35.7% (active); in the experiment with COLO 205 colon, -42.7% (active); with DU-145 prostate, 8.96% (active); in the experiment with K-562 leukemia, 9.43% (active). Also, the growth is -19% (active) with MALME-3M melanoma; -25.6% (active) in the experiment on MDA-MB-231 breast; -77% (active) with RXF 393 renal; -25.3% (active) with SF-268 CNS; 2.75% (active) in the experiment on SF-295 CNS; -58.3% (active) in the experiment with SF-539 CNS. The growth was -11.6% (active) with UACC-257 melanoma and -18.7% (active) in the experiment with M14 melanoma.
Consider `CC/C(Cc1ccccc1)=C(\c1ccc(OCCN2CCCCCC2)cc1)c1ccc(OC(=O)NCc2ccccc2)cc1`, for which the growth in the experiment on NCI-H23 lung is 74.9%; with NCI-H226 lung it was 90%; with NCI-H322M lung, 96.6%; in the experiment with HOP-62 NSCLC it was 82.8%; in the experiment on NCI-H460 lung it was 5.51% (active); in the experiment with HOP-92 NSCLC, 56%. For the same compound, the growth in the experiment on NCI-H522 lung is 84.7%; in the experiment on A549/ATCC NSCLC, 64.4%; in the experiment on 786-0 renal it was 58.4%; with COLO 205 colon, -24.2% (active); in the experiment with DU-145 prostate, 83.2%; with K-562 leukemia, -11.8% (active). Moreover, the growth in the experiment with MALME-3M melanoma was 61.3%; with MDA-MB-231 breast it was 74.4%; in the experiment on RXF 393 renal, 77.4%; in the experiment with SF-268 CNS, 77.3%; in the experiment on SF-295 CNS, 107%; in the experiment on SF-539 CNS it was 79.7%. Further, the growth in the experiment with UACC-257 melanoma is 77.6%; in the experiment with M14 melanoma it was 56.3%.
For the compound `CN1CCN(CCCOC(=O)c2c3c(n4ccccc24)C(=O)c2ncccc2C3=O)CC1`, the growth in the experiment on NCI-H23 lung is -30.6% (active); in the experiment on NCI-H226 lung, 15.7%; with NCI-H322M lung, 28.5%; in the experiment on HOP-62 NSCLC, -34.9% (active); with NCI-H460 lung it was -15.1% (active); in the experiment on HOP-92 NSCLC, 14.8%. The growth is -87.1% (active) with NCI-H522 lung; -47.9% (active) in the experiment on A549/ATCC NSCLC; 1.4% (active) with 786-0 renal; -93.2% (active) with COLO 205 colon; -66.5% (active) in the experiment on DU-145 prostate; -30.4% (active) in the experiment with K-562 leukemia. Further, the growth with MALME-3M melanoma is -59.7% (active); in the experiment on MDA-MB-231 breast, 20%; in the experiment on RXF 393 renal, -2.1% (active); in the experiment on SF-268 CNS, 5.69% (active); with SF-295 CNS, -5.73% (active); in the experiment with SF-539 CNS, -13.1% (active). In addition, the growth with UACC-257 melanoma was -34.2% (active); in the experiment with M14 melanoma it was -86.1% (active).
As to `Cn1c(O)c(C(/C=C/c2ccccc2)=Nc2ccccc2N)c(=O)n(C)c1=O`, the growth with NCI-H23 lung was 94.2%; in the experiment on NCI-H226 lung, 97.9%; in the experiment on NCI-H322M lung, 105%; in the experiment on HOP-62 NSCLC, 105%; in the experiment with NCI-H460 lung it was 104%; in the experiment with HOP-92 NSCLC, 82.4%. The growth in the experiment on NCI-H522 lung is 90.3%; in the experiment on A549/ATCC NSCLC, 103%; in the experiment with 786-0 renal, 103%; in the experiment with COLO 205 colon, 95%; in the experiment with DU-145 prostate, 117%; with K-562 leukemia, 55.9%. Besides, the growth is 118% in the experiment with MALME-3M melanoma; 91.4% with MDA-MB-231 breast; 109% with RXF 393 renal; 114% in the experiment with SF-268 CNS; 105% in the experiment with SF-295 CNS; 107% in the experiment with SF-539 CNS. Moreover, the growth with UACC-257 melanoma was 106%; in the experiment on M14 melanoma, 104%.
In the case of `Fc1ccc2c(c1)c(-c1nc(-c3c[nH]c4ncccc34)cs1)cn2CCCN1CCOCC1`, the growth is 76% with NCI-H23 lung; 59.3% with NCI-H226 lung; 80.9% in the experiment with NCI-H322M lung; 49.9% in the experiment on HOP-62 NSCLC; 37.8% in the experiment on NCI-H460 lung; 23.5% with HOP-92 NSCLC. Further, the growth is 41.3% in the experiment with NCI-H522 lung; 42.6% in the experiment on A549/ATCC NSCLC; 57.3% with 786-0 renal; 18.1% in the experiment with COLO 205 colon; 79.8% in the experiment with DU-145 prostate; 1.71% (active) with K-562 leukemia. Also, the growth in the experiment with MALME-3M melanoma is 59.2%; in the experiment on MDA-MB-231 breast, 36%; with RXF 393 renal it was 39.5%; in the experiment on SF-268 CNS, 50.8%; with SF-295 CNS, 27.5%; with SF-539 CNS, 67.3%. The figures for the growth with UACC-257 melanoma and in the experiment on M14 melanoma were 83% and 34.7%, respectively.
With `CN1CCN(Cc2ccc(NC(=O)c3cncc(C#Cc4cncc5[nH]ncc45)c3)cc2C(F)(F)F)CC1`, the growth is 7.77% (active) in the experiment with NCI-H23 lung; -43.3% (active) with NCI-H226 lung; 13.7% with NCI-H322M lung; 7.14% (active) in the experiment with HOP-62 NSCLC; 3.22% (active) with NCI-H460 lung; -22.9% (active) in the experiment on HOP-92 NSCLC. Also, the growth in the experiment with NCI-H522 lung was 23.2%; in the experiment with A549/ATCC NSCLC, 13.1%; with 786-0 renal, 20.6%; with COLO 205 colon, 1.42% (active); in the experiment on DU-145 prostate, 20.2%; in the experiment on K-562 leukemia, -5.05% (active). Besides, the growth is -65.7% (active) in the experiment on MALME-3M melanoma; -88.2% (active) with MDA-MB-231 breast; -4.93% (active) with RXF 393 renal; 2.23% (active) in the experiment with SF-268 CNS; 29% with SF-295 CNS; -56.8% (active) in the experiment with SF-539 CNS. Moreover, the values for the growth in the experiment with UACC-257 melanoma and in the experiment with M14 melanoma were 6.82% (active) and -57.6% (active), respectively.
